Data published in PubChem BioAssay (NCATS).
Records with an inconclusive call do not appear. Where a call stands in place of a potency, no number is given. The source made the active and inactive calls. The call rests on the fitted dose curve; in most records, active means well fitted curve in the direction sought with a large enough effect; inconclusive means small, poorly fitted or top-dose-only effect, or another doubt; inactive means no such curve, though single readings can be large; an effect the other way counts as inactive or inconclusive.

Legend:
[1] = target: Aldehyde dehydrogenase, mitochondrial (Homo sapiens) (UniProt P05091); assay: qHTS for Inhibitors of the Aldehyde Dehydrogenase Family (ALDH2) Primary screen (AID 2061308); conditions: ALDH2 enzyme inhibition qHTS, 1536-well; series mostly up to 56 µM; further: nearly all actives have a fitted effect of over 55% in size
[2] = target: Retinaldehyde dehydrogenase 3 (Homo sapiens) (UniProt P47895); assay: qHTS for Inhibitors of the Aldehyde Dehydrogenase Family (ALDH1A3) Primary screen (AID 2061315); conditions: ALDH inhibition qHTS; series mostly up to 56 µM

Row | SMILES | Potency [1] | Potency [2]
1 | N#Cc1cccc(S(=O)(=O)Nc2cnccc2C(=O)Nc2nc(-c3ccccc3)cs2)c1 | inactive | inactive
2 | Cc1ccc(C(C)c2ccc(=O)n(CC(=O)NCCc3ccccc3)n2)cc1 (stereo not given) | inactive | inactive
3 | CC(C)(C)OC(=O)NCCOCCOCCOc1ccc(-c2no[n+]([O-])c2C#N)cc1 | inactive | inactive
4 | Cc1ccc(OCCn2c(CCNC(=O)c3ccc4ccccc4c3)nc3ccccc32)cc1 | inactive | inactive
5 | O=c1c2ccc(Cl)cc2nc2sc(Nc3ccc4c(c3)CCC4)nn12 | inactive | inactive
6 | Cc1ccc(N2CCC(CNc3nc(-c4ccccc4C(C)C)ncc3F)CC2)cn1 | inactive | inactive
7 | COc1ccc(-c2cnc(-c3cccc4c3-c3ccccc3C4=O)o2)cc1 | inactive | inactive
8 | CCOC(=O)C1CCN(C(=O)C(C)(C)NC(=O)Nc2cccc(OC)c2)CC1 | inactive | inactive
9 | CC1=C(C(=O)Nc2ccc(Cl)cc2)C(c2ccccc2Br)N=C(Nc2nc3ccccc3o2)N1 (stereo not given) | inactive | inactive
10 | CCCCNc1nc(C)nc2c1nc(C)n2CCC | inactive | inactive
11 | COC(=O)c1ccc2c(c1)/C(=C/c1cc(Br)c(O)c(Br)c1)C(=O)N2 | inactive | inactive
12 | COc1ccc(C2=Nn3c(nnc3-c3ccccc3C(F)(F)F)SC2)cc1OCC1CC1 | inactive | inactive
13 | Cc1cccc(CNc2ncnc3ccc(-c4cccnc4)cc23)c1 | inactive | inactive
14 | O=C(NC1CCCc2c1cnn2-c1ccc(F)cc1F)c1ccn[nH]1 (stereo not given) | inactive | inactive
15 | CN1CCN(Nc2nn3c(=O)c4ccccc4nc3s2)CC1 | inactive | inactive
16 | O=S(=O)(c1cccc(O)c1)N1CCN(S(=O)(=O)c2c(F)cccc2F)CC1 | inactive | inactive
17 | O=C1NS(=O)(=O)C(c2ccccc2)C1c1ccccc1 (stereo not given) | inactive | inactive
18 | O=C([C@@H](Cc1ccc(O[S+](=O)([O-])c2cccnc2)cc1)N[S+](=O)([O-])c1cccc2cccnc12)N1CCN(c2ccccc2)CC1 | inactive | inactive
19 | O=S(=O)(Nc1nccs1)c1ccc(NCc2ccc(Br)cc2O)cc1 | inactive | inactive
20 | O=C(Cc1ccc2ccccc2c1)Nc1ccc(S(=O)(=O)Nc2nccs2)cc1 | inactive | inactive
21 | N#Cc1nc(Nc2cccc(-c3ccccc3)c2)nc(NC2CCCC2)n1 | inactive | inactive
22 | CNC(=O)c1ccc(-c2cnc3cnc(C(=O)N(C)c4ccc(Cl)cc4)cn23)cc1 | inactive | inactive
23 | Fc1cc(F)cc(Nc2nc(Cl)nc(NC3CCCC3)n2)c1 | inactive | inactive
24 | CC(C)CC(OC(=O)CNC(=O)c1ccccc1)C(=O)Nc1cc(C(F)(F)F)ccc1Cl (stereo not given) | inactive | inactive
25 | Cc1cc(-c2nnc3n2CCCCC3)c(C)n1-c1ccc(C#N)cc1 | inactive | inactive
26 | O=C(OCC#CCSc1nnc(-c2cccc3ccccc23)o1)c1cccc(F)c1 | inactive | inactive
27 | CC(=O)Nc1sc2c(c1-c1ccc3nsnc3c1)CCNC2 | inactive | inactive
28 | COc1cccc(NC(=S)N2CCN(c3cccc(C(F)(F)F)n3)CC2)n1 | inactive | inactive
29 | COC(=O)c1sc2c(c1-c1nc3ccccc3s1)CCNC2 | inactive | inactive
30 | NC(=O)C1CCN(c2cc(-c3ccc4c(c3)OCCCO4)ncn2)CC1 | inactive | inactive
